# Results: the supplement of paper PMC11417369
# Over roughly 25,000 sequences, “ln(normalized median fluorescence intensity)” has its median near 6.7; the highest 2% begin near 10. Only a selection was taken, and the highest values are over-represented in it overall.
# Test system: PfHDP1 homeodomain (GST-tagged)
# Assay: gcPBM binding intensity (ln(normalized median fluorescence intensity)); higher = stronger DNA binding
# Outline: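 GST-tagged P. falciparum DNA-binding domains produced in E. coli were incubated for 1 h on an Agilent 4 × 180k array of primer-extended double-stranded 36-bp intergenic genomic probes with negative controls. Binding intensity is the highest Masliner-normalised natural-log median intensity across replicate spots of either probe orientation, with bound protein detected by Alexa488 anti-GST antibody at 488 nm.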
row,Sequence,gcPBM binding intensity (ln)
1,ATATAAAAAAATTGCACACATAAATATATACATATA [CACACA_site1218],10.1
2,ATTAATAATGAGTTATGTACATACATATTTTAAGAT [XGTACX_site7543],6.75
3,TATTTATTTTTTTGCACACATATTTTACATTTTAAT [CACACA_site3181],10.8
4,AAAAATAGAGCAGCTCTCATATTTTTATGTGCAATA [CACACA_negctrl_site837],10.6
5,CATATAGTAATATATACACACACTTGTCTTGTAAAA [CACACA_site8238],6.54
6,TCACTATAATAATTTACACACATTTTAAGAAAATGT [CACACA_site3530],6.61
7,TGTCCAATTTATTGTGCACACCTCAAAAGTGGGTAA [CACACA_site3826],11.1
8,TATTTTTCCCTATGCACACACACCGTATATATAATA [CACACA_site4758],10.1
9,ATTTTTTTTTTTATGTGTACATATATTTTTTTAATT [XGTACX_site7921],7.04
10,AACAAATAAAAAAAAATAAAAATAAAAATAAAAAAA [XGTACX_negctrl_site451],6.36
11,TATTAATGCAAATGTTATATGTGCATACATAAATGT [CACACA_negctrl_site790],10.9
12,CATTATAAAAAATAAAAAAGAAATAATTGTATATGC [CACACA_negctrl_site478],6.62
13,TCCTTATATTTGCACACACACACAAGAAAATGAAAA [CACACA_site6613],11
14,AAAAATATTAAAAGGCGTACAATACCTGTATGCAAC [XGTACX_site6069],6.12
15,TTCATATAAATACATGCACACAAAAATATCAATACA [CACACA_site8753],8.91
16,ATTATGTTATTATTTTGTACACATAAATAATACGTT [XGTACX_site816],6.61
17,AATTTAATATAATGCACACATAAAAAAAAATTCAAA [CACACA_site2062],10.5
18,AATATACGAAATTGTGCACACATATATTTATGTATG [CACACA_site1510],10.8
19,TCTACTATTATATATTGTACAAATGATACTTATATT [XGTACX_site1819],6.61
20,AATTTAATATAATGCACACATAAAACAAAAACAAAA [CACACA_site529],10.5
21,TTTAAAACCCTAAAAAAAAAAAAAAAAAAAAAAAAA [CACACA_negctrl_site1212],6.26
22,TTTTTAGTTAATTAAACACACAAAAAAAAAAATAAA [CACACA_site3930],6.4
23,AAGTTGAAATAATGTGCACACATTTTTTTTTTTTTT [CACACA_site3368],9.16
24,GGCGTATGTGTATATACACACCCACGTATATATATA [CACACA_site9046],8.02
25,TCATACATTTTCCTTGCACACATTTATAATTAATGT [CACACA_site614],8.95
